Most compounds without a hit are left out; they make up all but 3.6% or so of the library.
Pf apPOL inh – Pf-apPOL inhibitors, biochemical, fluorescence; inhibition, % at 10 µM; Recombinant Pf-apPOL, molecular beacon fluorescence, 1.5 h; hit rate 0.25% among 210,000; AID 1794808, 2022
mHTT-CaM PPI inh – mutant huntingtin-calmodulin interaction inhibitors – biochemical, AlphaScreen, primary screen | P42858 | AlphaScreen His-mHTT/GST-CaM binding, luminescence | inhibition, % at 15 µM | hit rate 3.6% among 190,000 | AID 1671202, 2021
Of the large screens only hits and unclear results are named; the others gave an inactive call. Rule as the data show it: active = inhibition above about 50%; inactive = the rest.

Cc1cc(OCC(=O)Nc2cccc(C)c2C)nc(N2CCCCC2)n1	none
COc1ccc(NC(=O)CN2CCC(C(=O)NCc3cccnc3)CC2)c(OC)c1	none
N#Cc1c(N2CCOCC2)nsc1-c1ccccc1Cl	none (no result: mHTT-CaM PPI inh)
COc1ccc2c(c1)OC(=Cc1ccc(OC(C)=O)c(OC)c1)C2=O	none
COc1ccc(CNc2ccc3c(c2)CCC3)cc1	mHTT-CaM PPI inh 68
COc1cc(CNc2ccc(F)c(Cl)c2)c([N+](=O)[O-])cc1OC	mHTT-CaM PPI inh 62
O=C1NC(=O)N(c2ccccc2)C(=O)/C1=C/c1ccn(-c2cccc([N+](=O)[O-])c2)c1	none
Cc1ccc(-n2c(CN3CCN(C(=O)NC4CCCC4)CC3)nc3cccnc32)cc1	none
CC(C)CC1C(=O)N(Cc2cn(Cc3ccco3)nn2)CCS(=O)(=O)N1Cc1ccc(-c2cccc(CO)c2)cc1 (stereo unspecified)	mHTT-CaM PPI inh 59
CC(=O)c1ccc(-c2cccc([C@H]3[C@@H]4C=CCC[C@@]4(C)C(=O)N3Cc3ccccc3)c2)cc1	mHTT-CaM PPI inh 84.9
Cc1ccc(NCN2C(=O)C(=O)c3ccccc32)c(C)c1	none
Cc1ccc(Cl)cc1N1CCN(CCNC(=O)c2csc3c2CCCC3)CC1	none
CCOc1ccc(NC(=O)c2ccc(F)c(S(=O)(=O)N3CCc4ccccc43)c2)cc1	none
Cc1c(C(=O)Nc2ccc(S(=O)(=O)Nc3nccs3)cc2)oc2ccccc12	none
O=[N+]([O-])C(=C1SCCS1)C(=C(Cl)Cl)N1CCOCC1	none
CCN1CCN(c2ncc3c(n2)CCN(CCc2ccccc2)C3)CC1	mHTT-CaM PPI inh 97
CC(Oc1ccc(Cl)cc1Cl)C(=O)NC1=NN(c2ccccc2)C(=O)C1 (stereo unspecified)	mHTT-CaM PPI inh 68
Cc1cccc(C2CCCN2C(=O)Cc2ccccc2F)c1 (stereo unspecified)	none
CCCSc1nc2c(cnn2-c2ccc(C)c(C)c2)c(=O)[nH]1	none
Cc1ccc(-c2nc(C(=O)Nc3ccc(Cl)cc3)cs2)n1C	none
Cc1cc(C)cc(C(=O)NC2CCc3[nH]c4ccc(Br)cc4c3C2)c1 (stereo unspecified)	none
COc1cc([N+](=O)[O-])ccc1-c1ccc(C(=O)Nc2ccc(N3CCCCC3)cc2)o1	mHTT-CaM PPI inh 51
CC1CCN(S(=O)(=O)N2CCCC(C(=O)NC3CCCCCC3)C2)CC1 (stereo unspecified)	none
CC(C)n1cc(C2=CCN(C(=O)Nc3ccc4c(c3)OCCO4)CC2)c2cccnc21	mHTT-CaM PPI inh 60.9
O=[N+]([O-])c1cc2c(cc1CN1CCN(Cc3ccccc3)CC1)OCO2	none
COc1ccc(C2Sc3ccccc3NC3=C2C(=O)c2ccccc23)cc1OC (stereo unspecified)	mHTT-CaM PPI inh 69
N#CC1=C(N)Oc2n[nH]c(-c3ccccn3)c2C1c1ccc(F)cc1 (stereo unspecified)	mHTT-CaM PPI inh 65
C(=C1c2ccccc2-c2ccccc21)c1ccccn1	none
O=C(Nc1ccc(-c2ccc([N+](=O)[O-])cc2)cc1)c1ccco1	none
COc1cc(OC)cc(-c2nnc(NC(=O)c3ccc(S(=O)(=O)N(C)C)cc3)o2)c1	none
CN(C)c1nc(OCC(F)(F)F)nc(N2CCN(C34CC5CC(CC(C5)C3)C4)CC2)n1	none
O=C(Nc1ccc2c(c1)OCCO2)C1CCc2sc(C(=O)N3CCCCCC3)cc2C1 (stereo unspecified)	none
COc1ccc2c(c1)c(CN1CCC(C(=O)NCCN(C)Cc3ccccc3)CC1)cn2C	none
Cc1cc(OCC(=O)Nc2ccc(Cl)cn2)cc(C)c1Cl	none
CC1(C)OC(=O)C(=Cc2ccc(-c3ccccc3[N+](=O)[O-])o2)C(=O)O1	none
Clc1ccc(C2CC(c3cccc(Br)c3)Nc3ncnn32)cc1 (stereo unspecified)	mHTT-CaM PPI inh 53.0
CC(C)c1ccc(C(=O)Nc2ccc(S(N)(=O)=O)cc2)cc1	none
COc1cc(C2CC(=O)Oc3c(C(C)C)ccc(C)c32)cc(OC)c1OC (stereo unspecified)	none
CN(C)c1ccc(Cc2ccc(N(C)C)cc2)cc1	none (no result: mHTT-CaM PPI inh)
O=C(C1CC1)N1CCC(CCOc2cccnc2)CC1	none
CCC(=O)N1c2ccccc2-c2nnc(SC)nc2OC1c1cc(OC)c(OC)c(OC)c1 (stereo unspecified)	none
Cc1nn(-c2nc3ccccc3s2)c2c1C(c1ccccc1)CC(=O)N2 (stereo unspecified)	none
CCOc1ccccc1/C=C1\C(=O)Nc2ccc(Cl)cc21	mHTT-CaM PPI inh 64.0
COc1ccc(N2C(=O)C3CCCN3C2c2cccc(C)c2)cc1Cl (stereo unspecified)	none
CCn1c(SC)nnc1-c1nn(C)c2c1CN(C(=O)Cc1cccs1)CC2	none
COc1ccc(OC)c(C2N(c3ccc(Cl)c(Cl)c3)C(=O)C3CCCN32)c1 (stereo unspecified)	mHTT-CaM PPI inh 100
Cc1cc(C)cc(C(=O)N2CCCN(c3ncccc3-c3nc(C(C)C)no3)CC2)c1	none
Cc1ccc(/C=C2\NC(=O)N(Cc3ccc(Br)cc3)C2=O)cc1	none
Cc1ccc2n1CCN(C(=O)NCc1ccccc1)C2C(C)C (stereo unspecified)	none
CC1C(=O)N(Cc2cn(Cc3ccco3)nn2)CCS(=O)(=O)N1Cc1ccc(-c2ccccc2C(F)(F)F)cc1 (stereo unspecified)	mHTT-CaM PPI inh 68
CS(=O)(=O)N1CCN(c2ccc([N+](=O)[O-])c(Sc3nnnn3-c3ccccc3)c2)CC1	none
COC1CCCc2oc(-c3ccsc3)c(C#CCO)c21 (stereo unspecified)	mHTT-CaM PPI inh 52
CC1(c2ccccc2)CC(C)(C)N(C(=O)C(F)(F)F)c2ccccc21 (stereo unspecified)	none
CS(=O)(=O)N(CC(=O)Nc1ccc(C(N)=O)cc1)c1ccc(Oc2ccccc2)cc1	none
COc1ccc(Cl)cc1NC(=O)CCN1CCN(C)CC1	Pf apPOL inh 55.4
O=c1[nH]c(/C=C/c2cc(Br)ccc2O)nc2ccccc12	none
N#CC1=C(N)Oc2n[nH]c(-c3ccccc3)c2C12c1ccccc1-c1ccccc12	mHTT-CaM PPI inh 90.0
O=C(Nc1c2c(nn1-c1ccc(F)cc1)CSC2)C1CCCC1	mHTT-CaM PPI inh 57
CC(=O)N1CCC2(CC1)N=C(c1ccc3c(c1)OCO3)CC(c1cc(Cl)ccc1O)N2 (stereo unspecified)	mHTT-CaM PPI inh 79
COc1ccc(-c2coc3c4c(ccc3c2=O)OCN(C2CC(C)(C)NC(C)(C)C2)C4)cc1OC	none
CC(=O)NC(c1ccc(Cl)cc1)c1cc([N+](=O)[O-])c2cccnc2c1O (stereo unspecified)	mHTT-CaM PPI inh 100
CC(C)NC(=O)c1ccc2c(c1)NC(=O)C(N1CCOCC1)S2 (stereo unspecified)	none
Nc1ccc(Cc2ccc(N)c(O)c2)cc1O	Pf apPOL inh 60, mHTT-CaM PPI inh 87
Cc1cccc(C(=O)Nc2c3c(nn2-c2ccccc2C)CSC3)c1	mHTT-CaM PPI inh 58
COc1cc(C(=O)Nc2ccc3oc(-c4cccc(Cl)c4)nc3c2)cc(OC)c1OC	none
CCOc1ccc(/C=C2/C(=O)ON=C2C)cc1Br	none
Nc1ccc(Nc2ccc([N+](=O)[O-])cc2)cc1	mHTT-CaM PPI inh 52
c1ccc(CNCCN2CCNCC2)nc1	mHTT-CaM PPI inh 100

Bioassay records (PubChem BioAssay)
